# Reference: PubChem BioAssay
# The source made the active and inactive calls. Unless noted, the rule behind the calls is not given here.
# What was measured:
# [1] = resazurin metabolic signal in HepG2 cells – cell-based, resazurin fluorescence, 24 h, PK04 Diversity Set, profiling panel (AID 1172); settings: HepG2 viability, higher = more signal
# [2] = budding yeast growth changes without added modifier – OD600, strain BY4716, 24 h, basal condition, primary screen (AID 1173); settings: S. cerevisiae BY4716 growth, OD600, 24 h; higher = more signal, called active from +8 up or from −8 down
# [3] = viability profiling in MM1S myeloma cells – cell-based, resazurin fluorescence, basal, 24 h, PK04 Diversity Set, profiling panel (AID 1174); settings: higher = more signal, called active from +8 up or from −8 down;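 note: MM1S multiple myeloma cell line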
# [4] = molecular target: Dihydroorotate dehydrogenase (quinone), mitochondrial (Plasmodium falciparum (isolate 3D7)) (UniProt Q08210); test: inhibition of P. falciparum DHODH – biochemical, C-terminal His tag, absorbance 600 nm, primary screen (AID 1175); settings: PfDHODH enzyme, DCIP absorbance 600 nm; higher = more signal, called active from +8 up or from −8 down;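 note: recombinant parasite enzyme with a five histidine tag at its C terminus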
# Chain of Dihydroorotate dehydrogenase (quinone), mitochondrial (Plasmodium falciparum (isolate 3D7)) (Q08210 whole entry, looked up): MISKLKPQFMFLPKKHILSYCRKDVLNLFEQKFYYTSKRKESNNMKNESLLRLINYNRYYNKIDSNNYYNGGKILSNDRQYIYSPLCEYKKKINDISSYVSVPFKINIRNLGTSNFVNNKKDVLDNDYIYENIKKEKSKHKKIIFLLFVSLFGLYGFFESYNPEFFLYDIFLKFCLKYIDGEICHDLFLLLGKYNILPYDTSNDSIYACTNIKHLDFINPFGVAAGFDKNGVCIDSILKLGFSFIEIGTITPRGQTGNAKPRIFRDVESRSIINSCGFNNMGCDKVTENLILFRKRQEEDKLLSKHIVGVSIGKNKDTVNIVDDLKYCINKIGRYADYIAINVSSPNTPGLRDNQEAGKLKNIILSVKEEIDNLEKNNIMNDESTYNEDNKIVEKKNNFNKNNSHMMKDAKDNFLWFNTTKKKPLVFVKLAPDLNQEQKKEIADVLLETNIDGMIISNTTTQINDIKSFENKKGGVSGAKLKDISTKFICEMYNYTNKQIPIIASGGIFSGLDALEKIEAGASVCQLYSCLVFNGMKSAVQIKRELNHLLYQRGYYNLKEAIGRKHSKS
# [5] = inhibition of PAO1 biofilm formation – strain PAO1, LB-PBS medium, absorbance 600 nm, primary screen (AID 1176); settings: P. aeruginosa PAO1 growth/biofilm, A600, 12 h; higher = more signal
# [6] = growth modulation of vineyard yeast isolate – strain RM11-1a, OD600, basal, 24 h, primary screen (AID 1177);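 note: cultures grown under basal conditions with no added stressor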; settings: S. cerevisiae RM11-1a growth, OD600, 24 h; higher = more signal, called active from +8 up or from −8 down
# [7] = growth of efflux-deficient E. coli DRC39 – strain DRC39, OD650, 24 h, E. coli filamentation inducers, primary screen (AID 1178);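 note: growth measured as culture turbidity by optical density at 650 nm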; settings: E. coli DRC39 acrAB, higher = more signal, called active from +8 up or from −8 down
# [8] = growth of efflux-deficient E. coli DRC39 – strain DRC39, OD650, 48 h, E. coli filamentation inducers, primary screen (AID 1179);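 note: screen aims at cell division blockers that make cells filament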; settings: E. coli DRC39 delta-acrAB growth, higher = more signal, called active from +8 up or from −8 down
# [9] = viability profiling in RPMI8226 myeloma cells – cell-based, resazurin fluorescence, basal, 24 h, PK04 Diversity Set, profiling panel (AID 1180); settings: higher = more signal;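 note: RPMI8826 multiple myeloma cell line at 5000 cells per well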
# [10] = molecular target: E3 ubiquitin-protein ligase XIAP (Homo sapiens) (UniProt P98170); test: small molecules binding XIAP protein – biophysical, small-molecule microarray, fluorescence 635 nm, primary screen (AID 1181); settings: higher = more signal;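 note: score merges 667 nm emission and signal to noise over triplicate slides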
# Chain of E3 ubiquitin-protein ligase XIAP (Homo sapiens) (P98170 whole entry, looked up, the tested form may be a part): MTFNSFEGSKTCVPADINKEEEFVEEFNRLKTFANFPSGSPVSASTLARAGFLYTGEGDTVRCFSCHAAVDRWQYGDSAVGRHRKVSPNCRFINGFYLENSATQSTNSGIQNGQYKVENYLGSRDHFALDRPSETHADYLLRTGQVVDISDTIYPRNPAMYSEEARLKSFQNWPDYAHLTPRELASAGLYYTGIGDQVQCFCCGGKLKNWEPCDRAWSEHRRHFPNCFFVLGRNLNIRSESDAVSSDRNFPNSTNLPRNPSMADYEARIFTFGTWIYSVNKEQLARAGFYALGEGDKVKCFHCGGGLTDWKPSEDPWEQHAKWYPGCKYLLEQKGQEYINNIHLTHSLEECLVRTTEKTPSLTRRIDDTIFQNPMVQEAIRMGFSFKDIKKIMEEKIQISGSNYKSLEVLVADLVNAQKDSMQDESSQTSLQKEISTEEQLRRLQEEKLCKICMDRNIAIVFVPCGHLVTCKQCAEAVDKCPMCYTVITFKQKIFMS
# [11] = test system: XIP peptide (Xip251-270) binding; test: XIP fragment 251-270 binding compounds – biochemical, small-molecule microarray, fluorescence 635/667 nm, 0.1 µg/mL protein, primary screen (AID 1182); settings: fluorescent protein binding, 635 nm, higher = more signal, called active from +8 up or from −8 down
# XIP peptide (Xip251-270) = test: compounds binding XIP fragment 251-270 – biochemical, small-molecule microarray, fluorescence 635/667 nm, 0.5 µg/mL protein, primary screen (AID 1183); settings: fluorescence 635 nm, higher = more signal
# [12] = blood-stage malaria parasite viability loss – strain 3D7, DAPI fluorescence, 100 nL, primary screen (AID 1184);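 note: parasites grown inside human red blood cells in medium with human serum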; settings: P. falciparum 3D7 growth, 3 d, higher = more signal
# [13] = molecular target: Homeobox protein Hox-A13 (Mus musculus) (UniProt Q62424); test: disruptors of Hoxa13 oligonucleotide interaction – biochemical, fluorescence polarization, labeled oligonucleotide, primary screen (AID 1185); settings: Hoxa13:DNA binding, 15 min, higher = more signal, called active from +8 up or from −8 down
# Chain of Homeobox protein Hox-A13 (Mus musculus) (Q62424 whole entry, looked up): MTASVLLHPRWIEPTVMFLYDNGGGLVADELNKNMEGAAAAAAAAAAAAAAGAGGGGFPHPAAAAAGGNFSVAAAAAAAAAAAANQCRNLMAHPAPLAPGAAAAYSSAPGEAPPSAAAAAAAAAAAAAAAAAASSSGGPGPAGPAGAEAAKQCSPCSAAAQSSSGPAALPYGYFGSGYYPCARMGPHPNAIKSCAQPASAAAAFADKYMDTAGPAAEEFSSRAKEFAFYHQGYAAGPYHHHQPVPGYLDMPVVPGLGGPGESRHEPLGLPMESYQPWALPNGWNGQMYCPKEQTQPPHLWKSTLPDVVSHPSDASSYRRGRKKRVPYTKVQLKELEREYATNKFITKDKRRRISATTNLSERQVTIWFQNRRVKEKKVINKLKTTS
# [14] = blockers of DNA damage checkpoint Chk1 activation – imaging, HeLa, hydroxyurea, phospho-Chk1 antibody, percent positive cells, primary screen (AID 1186); settings: hydroxyurea-induced phospho-Chk1 immunofluorescence imaging, higher = more signal
# [15] = blockers of DNA damage checkpoint Chk1 activation – imaging, HeLa, hydroxyurea, phospho-Chk1 nuclear intensity, primary screen (AID 1187); settings: hydroxyurea-induced phospho-Chk1 immunofluorescence imaging, higher = more signal
Compound,z-score [1],z-score [2],z-score [3],composite z-score [4],z-score [5],z-score [6],z-score [7],z-score [8],z-score [9],composite z-score [10],composite z-score [11],composite z-score (XIP peptide (Xip251-270)),z-score [12],z-score [13],z-score [14],z-score [15]
C=CCN1C(=O)[C@]2(O[C@H](CCO)[C@@H]([Si](C)(C)c3ccc(OC)cc3)[C@@H]2C)c2cc(NC(=O)[C@H](C)O)ccc21,-0.646,-0.151 (inactive),-1.43 (inactive),0.235 (inactive),0.0943 (inactive),2.79 (inactive),-0.483 (inactive),-0.955 (inactive),-2.8,0.0223,1.46 (inactive),0.822,-2.74,-5.5 (inactive),1.42 (inactive),0.436 (inactive)
C#CCN(C(/C=C/c1ccccc1)CO)C(C(=O)O)c1ccccc1 (centres undefined),-0.589,-2.64 (inactive),0.274 (inactive),-3.17 (inactive),-0.565 (inactive),-0.643 (inactive),1.6 (inactive),-0.198 (inactive),-0.0777,-0.175,0.194 (inactive),-0.722,-2.23,0.9 (inactive),0.301 (inactive),0.353 (inactive)
O=C1O[C@H](c2ccccc2)[C@H](c2ccccc2)N2[C@H]1[C@@H](C(=O)O)[C@]1(C(=O)Nc3ccc(C#CC4(O)CCCCCC4)cc31)[C@H]2c1ccc(OCCO)cc1,0.246,-0.495 (inactive),-0.249 (inactive),-4.61 (inactive),1.07 (inactive),2.12 (inactive),-0.184 (inactive),-0.151 (inactive),-0.317,-0.0181,1.31 (inactive),0.599,0.362,-6.3 (inactive),-0.125 (inactive),-0.198 (inactive)
Cc1ccc(S[C@]2(C(=O)NC3CC3)CC(=O)N(Cc3ccccc3)[C@@H]2c2ccc(CO)cc2)cc1,-0.177,-1.71 (inactive),0.262 (inactive),-0.867 (inactive),0.196 (inactive),-0.5 (inactive),0.354 (inactive),-0.255 (inactive),0.35,0.0424,0.795 (inactive),0.327,-0.308,-2.47 (inactive),0.0616 (inactive),0.0892 (inactive)
C[N+](C)(C)CCCCCCNC(=O)[C@H]1C[C@H]2C(=O)N3CCC[C@H]3C(=O)N2[C@H]1c1ccc(O)cc1,0.202,-0.652 (inactive),0.488 (inactive),-2.18 (inactive),2.48 (inactive),-0.201 (inactive),-0.834 (inactive),-1.15 (inactive),-0.603,0.127,1.07 (inactive),0.276,-1.03,0.0641 (inactive),-0.428 (inactive),-0.356 (inactive)
NCCCCCNC(=O)[C@H]1C[C@H]2C(=O)NCC(=O)N2[C@H]1c1cccc(OCCO)c1,0.871,-0.0725 (inactive),0.998 (inactive),-0.355 (inactive),-0.242 (inactive),0.0993 (inactive),1.07 (inactive),1.23 (inactive),0.616,-0.119,0.228 (inactive),0.781,0.222,-1.68 (inactive),0.0838 (inactive),0.179 (inactive)
CCC(CC)C(O)C1C=CC2C(=O)N(c3ccccc3)C(=O)C2N1Nc1ccc(C#N)cc1 (centres undefined),-0.813,-0.174 (inactive),-0.253 (inactive),-1.69 (inactive),1.55 (inactive),-0.358 (inactive),-0.698 (inactive),0.133 (inactive),-0.308,-0.101,0.132 (inactive),0.799,0.324,-1.39 (inactive),0.288 (inactive),0.192 (inactive)
COC(=O)c1ccc(C(O)C2C=CC3C(=O)N(C)C(=O)C3N2NC(=O)OC(C)(C)C)o1 (centres undefined),-0.784,0.483 (inactive),-0.29 (inactive),-0.0658 (inactive),0.599 (inactive),0.402 (inactive),-0.685 (inactive),-0.757 (inactive),-0.212,1.42,3.49 (inactive),0.789,0.926,-1.46 (inactive),-0.0792 (inactive),-0.0828 (inactive)
N[C@@H](Cc1ccccc1)Cn1cc(-c2ccccc2)nn1,-0.473,-2.26 (inactive),-0.29 (inactive),1.11 (inactive),0.444 (inactive),-0.519 (inactive),0.405 (inactive),-0.679 (inactive),-0.587,-0.377,-0.259 (inactive),-0.533,0.942,-0.823 (inactive),0.201 (inactive),0.117 (inactive)
